Drawing on publication PMC7862700, “An all-to-all approach to the identification of sequence-specific readers for epigenetic DNA modifications on cytosine”, this text covers binding signal for one sequence.

What all share (assay): DAPPL (digital affinity profiling via proximity ligation, sequencing); 10 mM Tris-HCl pH 7.5, 50 mM NaCl, 1 mM DTT, 4% glycerol, room temperature, 30 min; GST-TFs on glutathione beads, 16-mer random dsDNA library, 0.1% formaldehyde crosslink after washing; high values mean tight binding
Assay [1] addresses T1, FLI1 (Homo sapiens, UniProt Q01543 1-452).
T1 sequence: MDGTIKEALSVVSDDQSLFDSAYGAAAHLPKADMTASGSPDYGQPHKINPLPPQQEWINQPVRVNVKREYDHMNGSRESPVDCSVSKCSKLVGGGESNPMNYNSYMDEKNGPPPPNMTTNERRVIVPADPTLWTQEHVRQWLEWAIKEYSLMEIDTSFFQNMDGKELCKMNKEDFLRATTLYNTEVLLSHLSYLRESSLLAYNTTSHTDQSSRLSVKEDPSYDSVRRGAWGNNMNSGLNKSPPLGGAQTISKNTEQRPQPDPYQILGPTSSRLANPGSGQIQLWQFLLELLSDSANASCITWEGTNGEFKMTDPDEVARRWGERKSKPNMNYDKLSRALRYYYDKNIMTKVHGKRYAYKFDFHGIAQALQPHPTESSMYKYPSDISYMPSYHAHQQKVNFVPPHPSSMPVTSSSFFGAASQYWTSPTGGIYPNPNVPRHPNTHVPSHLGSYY
As to conditions: protein: recombinant; tags: N-terminal GST; dsDNA, one strand shown. The gist of the method:
(§1)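 Sequencing on an Illumina NextSeq500 followed washing, crosslinking with 0.1% formaldehyde, proximity ligation (BsaI/T4 ligase, 1 h, 37 °C) and PCR amplification of pools that had been incubated for 30 min at room temperature with 200 nmole of a random double-stranded 16-mer DNA library in Tris/NaCl/DTT/glycerol buffer. Each pool held DNA-barcoded human transcription factors, expressed in yeast as GST fusions and captured on glutathione beads, plus a tag-only sample. Binding signal is a hexamer's read frequency for a factor divided by its frequency in the tag-only sample.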

Assay [2] has as its target T2, ELK1 (Homo sapiens, UniProt P19419 1-428).
T2 sequence: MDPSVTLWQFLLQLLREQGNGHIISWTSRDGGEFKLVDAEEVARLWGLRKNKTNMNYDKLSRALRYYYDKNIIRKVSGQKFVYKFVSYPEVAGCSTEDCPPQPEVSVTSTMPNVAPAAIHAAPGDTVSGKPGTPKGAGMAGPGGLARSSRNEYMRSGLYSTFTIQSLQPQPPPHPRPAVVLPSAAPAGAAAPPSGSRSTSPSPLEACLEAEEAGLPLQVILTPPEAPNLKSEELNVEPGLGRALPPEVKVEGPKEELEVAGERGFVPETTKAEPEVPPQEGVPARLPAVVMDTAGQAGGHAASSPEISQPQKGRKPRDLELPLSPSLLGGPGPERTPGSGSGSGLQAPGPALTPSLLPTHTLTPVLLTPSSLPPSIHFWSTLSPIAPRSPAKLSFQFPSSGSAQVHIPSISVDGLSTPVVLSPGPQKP
To be noted: protein: recombinant; tags: N-terminal GST; dsDNA, one strand shown. Summed up:
as §1

Assay [3] concerns the target T3, GABPA (Homo sapiens, UniProt Q06546 1-454).
T3 sequence: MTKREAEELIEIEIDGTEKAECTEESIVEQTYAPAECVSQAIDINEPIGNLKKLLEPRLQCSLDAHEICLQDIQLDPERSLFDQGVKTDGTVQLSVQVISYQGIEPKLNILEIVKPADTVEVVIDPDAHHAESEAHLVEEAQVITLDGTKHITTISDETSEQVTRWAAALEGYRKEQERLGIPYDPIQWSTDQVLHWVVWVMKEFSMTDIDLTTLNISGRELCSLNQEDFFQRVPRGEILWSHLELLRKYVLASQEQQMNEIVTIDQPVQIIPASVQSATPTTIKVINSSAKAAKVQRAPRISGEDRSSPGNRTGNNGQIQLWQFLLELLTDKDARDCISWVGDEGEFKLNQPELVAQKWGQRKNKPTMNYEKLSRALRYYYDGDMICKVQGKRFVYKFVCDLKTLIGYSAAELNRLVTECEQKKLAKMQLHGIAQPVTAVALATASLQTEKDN
To be noted: protein: recombinant; tags: N-terminal GST; dsDNA, one strand shown. Summed up: as §1

In assay [4] the target is T4, ERG (Homo sapiens, UniProt P11308 1-479).
T4 sequence: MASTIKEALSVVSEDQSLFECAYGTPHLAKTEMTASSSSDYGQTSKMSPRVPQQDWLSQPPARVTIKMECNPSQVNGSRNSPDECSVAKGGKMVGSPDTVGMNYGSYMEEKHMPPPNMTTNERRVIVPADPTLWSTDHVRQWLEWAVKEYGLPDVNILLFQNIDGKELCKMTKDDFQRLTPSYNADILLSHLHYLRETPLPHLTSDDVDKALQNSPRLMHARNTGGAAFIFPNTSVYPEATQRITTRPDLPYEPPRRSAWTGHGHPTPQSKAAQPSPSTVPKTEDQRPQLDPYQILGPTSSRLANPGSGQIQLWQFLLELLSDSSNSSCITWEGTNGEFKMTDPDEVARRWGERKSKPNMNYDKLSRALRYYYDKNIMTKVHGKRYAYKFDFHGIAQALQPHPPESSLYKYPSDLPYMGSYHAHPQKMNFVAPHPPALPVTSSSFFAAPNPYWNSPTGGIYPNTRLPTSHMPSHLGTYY
To be noted: protein: recombinant; tags: N-terminal GST; dsDNA, one strand shown. Summed up:
as §1

Assay [5] deals with ELF1 (Homo sapiens, UniProt P32519 1-619). To be noted: protein: recombinant; tags: N-terminal GST; dsDNA, one strand shown. Summed up:
as §1

Assay [6] addresses T5, EHF (Homo sapiens, UniProt Q9NZC4 1-300).
T5 sequence: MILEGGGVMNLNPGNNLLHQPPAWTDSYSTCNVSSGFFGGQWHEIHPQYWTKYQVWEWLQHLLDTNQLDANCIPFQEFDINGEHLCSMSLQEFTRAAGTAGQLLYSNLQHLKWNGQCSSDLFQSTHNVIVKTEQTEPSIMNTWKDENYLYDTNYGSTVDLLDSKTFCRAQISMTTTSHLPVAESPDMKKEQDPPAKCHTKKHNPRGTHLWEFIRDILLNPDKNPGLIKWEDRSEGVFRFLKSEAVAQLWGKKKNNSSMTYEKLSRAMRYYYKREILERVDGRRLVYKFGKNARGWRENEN
To be noted: protein: recombinant; tags: N-terminal GST; dsDNA, one strand shown. The gist of the method: as §1

Assay [7] concerns the target SPI1 (Homo sapiens, UniProt P17947 1-270). To be noted: protein: recombinant; tags: N-terminal GST; dsDNA, one strand shown. The gist of the method: as §1
Assay [8] concerns the target SPIB (Homo sapiens, UniProt Q01892 1-262). As to conditions: protein: recombinant; tags: N-terminal GST; dsDNA, one strand shown. Summed up: as §1
Assay [9] has as its target T6, ELK3 (Homo sapiens, UniProt P41970 1-407).
T6 sequence: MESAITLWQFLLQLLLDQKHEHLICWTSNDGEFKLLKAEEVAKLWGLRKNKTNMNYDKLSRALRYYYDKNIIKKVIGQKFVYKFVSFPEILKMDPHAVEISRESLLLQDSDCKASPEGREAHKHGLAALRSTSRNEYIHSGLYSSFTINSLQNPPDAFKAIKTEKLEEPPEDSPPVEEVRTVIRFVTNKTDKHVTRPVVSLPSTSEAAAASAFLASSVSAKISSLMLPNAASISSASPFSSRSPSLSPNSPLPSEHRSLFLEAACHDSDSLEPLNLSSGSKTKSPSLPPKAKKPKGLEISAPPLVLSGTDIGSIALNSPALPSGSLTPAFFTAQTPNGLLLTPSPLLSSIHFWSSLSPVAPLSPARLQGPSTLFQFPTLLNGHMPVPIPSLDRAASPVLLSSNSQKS
To be noted: protein: recombinant; tags: N-terminal GST; dsDNA, one strand shown. The gist of the method: as §1

Assay [10] concerns the target T7, FEV (Homo sapiens, UniProt Q99581 1-238).
T7 sequence: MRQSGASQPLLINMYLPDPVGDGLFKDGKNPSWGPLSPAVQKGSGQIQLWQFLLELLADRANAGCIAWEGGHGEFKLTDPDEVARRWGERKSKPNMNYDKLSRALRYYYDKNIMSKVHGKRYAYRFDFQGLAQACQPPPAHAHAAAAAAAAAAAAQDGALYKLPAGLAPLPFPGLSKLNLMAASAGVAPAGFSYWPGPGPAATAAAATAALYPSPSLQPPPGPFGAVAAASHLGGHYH
As to conditions: protein: recombinant; tags: N-terminal GST; dsDNA, one strand shown. The gist of the method: as §1

In assay [11] the target is ETV5 (Homo sapiens, UniProt P41161 1-510). As to conditions: protein: recombinant; tags: N-terminal GST; dsDNA, one strand shown. Summed up: as §1
For assay [12], the target named is HSF1 (Homo sapiens, UniProt Q00613 1-529). As to conditions: protein: recombinant; tags: N-terminal GST; chain copies: 3; dsDNA, one strand shown. Summed up: as §1
Assay [13] addresses T8, SPIC (Homo sapiens, UniProt Q8N5J4 1-248).
T8 sequence: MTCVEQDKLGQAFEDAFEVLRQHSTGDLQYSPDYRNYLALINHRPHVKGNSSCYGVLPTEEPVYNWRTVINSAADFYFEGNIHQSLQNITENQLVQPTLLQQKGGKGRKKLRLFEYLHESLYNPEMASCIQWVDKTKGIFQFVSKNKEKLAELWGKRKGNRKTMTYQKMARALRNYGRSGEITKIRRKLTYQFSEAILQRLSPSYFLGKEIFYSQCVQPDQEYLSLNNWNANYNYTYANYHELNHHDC
To be noted: protein: recombinant; tags: N-terminal GST; dsDNA, one strand shown. The gist of the method:
as §1

For assay [14], the target named is ELF4 (Homo sapiens, UniProt Q99607 1-663). As to conditions: protein: recombinant; tags: N-terminal GST; dsDNA, one strand shown. Summed up: as §1
Assay [15] addresses T9, ELK4 (Homo sapiens, UniProt P28324-2 1-405).
T9 sequence: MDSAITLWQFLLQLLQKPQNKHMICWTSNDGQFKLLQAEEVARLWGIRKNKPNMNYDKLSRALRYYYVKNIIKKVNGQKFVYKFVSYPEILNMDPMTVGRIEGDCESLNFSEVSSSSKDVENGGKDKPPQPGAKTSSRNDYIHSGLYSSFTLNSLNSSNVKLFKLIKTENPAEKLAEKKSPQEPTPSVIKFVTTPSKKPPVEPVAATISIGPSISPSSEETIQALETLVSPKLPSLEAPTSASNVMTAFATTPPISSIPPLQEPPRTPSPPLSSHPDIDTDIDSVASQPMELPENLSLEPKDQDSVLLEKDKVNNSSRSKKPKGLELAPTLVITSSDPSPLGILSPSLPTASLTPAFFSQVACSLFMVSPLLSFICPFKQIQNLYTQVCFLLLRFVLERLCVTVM
To be noted: protein: recombinant; tags: N-terminal GST; dsDNA, one strand shown. The gist of the method:
as §1

For assay [16], the target named is T10, ETV2 (Homo sapiens, UniProt O00321 1-342).
T10 sequence: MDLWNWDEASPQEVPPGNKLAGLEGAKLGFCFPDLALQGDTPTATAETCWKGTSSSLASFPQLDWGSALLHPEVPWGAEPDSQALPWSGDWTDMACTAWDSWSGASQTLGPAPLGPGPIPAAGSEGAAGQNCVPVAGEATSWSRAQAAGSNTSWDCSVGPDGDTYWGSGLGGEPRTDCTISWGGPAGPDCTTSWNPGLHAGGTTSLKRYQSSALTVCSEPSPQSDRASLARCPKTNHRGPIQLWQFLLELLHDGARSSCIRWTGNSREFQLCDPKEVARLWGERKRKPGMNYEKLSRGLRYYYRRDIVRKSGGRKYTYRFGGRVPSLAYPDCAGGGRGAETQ
To be noted: protein: recombinant; tags: N-terminal GST; dsDNA, one strand shown. The gist of the method: as §1

Assay [17] addresses T11, ELF3 (Homo sapiens, UniProt P78545 1-371).
T11 sequence: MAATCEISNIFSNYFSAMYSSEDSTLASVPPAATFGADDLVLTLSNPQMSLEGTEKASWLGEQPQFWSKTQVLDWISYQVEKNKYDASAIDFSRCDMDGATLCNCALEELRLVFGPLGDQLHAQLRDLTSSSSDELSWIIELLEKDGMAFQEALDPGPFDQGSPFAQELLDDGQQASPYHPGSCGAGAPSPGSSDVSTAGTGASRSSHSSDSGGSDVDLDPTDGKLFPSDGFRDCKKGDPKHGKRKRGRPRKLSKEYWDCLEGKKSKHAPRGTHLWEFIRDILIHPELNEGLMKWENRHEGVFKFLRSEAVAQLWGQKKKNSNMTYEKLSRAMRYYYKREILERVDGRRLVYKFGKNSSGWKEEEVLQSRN
As to conditions: protein: recombinant; tags: N-terminal GST; dsDNA, one strand shown. Summed up: as §1

The target of assay [18] is ETV1 (Homo sapiens, UniProt P50549 1-477). To be noted: protein: recombinant; tags: N-terminal GST; dsDNA, one strand shown. Summed up:
as §1

ETV5, sequence (P41161 whole entry): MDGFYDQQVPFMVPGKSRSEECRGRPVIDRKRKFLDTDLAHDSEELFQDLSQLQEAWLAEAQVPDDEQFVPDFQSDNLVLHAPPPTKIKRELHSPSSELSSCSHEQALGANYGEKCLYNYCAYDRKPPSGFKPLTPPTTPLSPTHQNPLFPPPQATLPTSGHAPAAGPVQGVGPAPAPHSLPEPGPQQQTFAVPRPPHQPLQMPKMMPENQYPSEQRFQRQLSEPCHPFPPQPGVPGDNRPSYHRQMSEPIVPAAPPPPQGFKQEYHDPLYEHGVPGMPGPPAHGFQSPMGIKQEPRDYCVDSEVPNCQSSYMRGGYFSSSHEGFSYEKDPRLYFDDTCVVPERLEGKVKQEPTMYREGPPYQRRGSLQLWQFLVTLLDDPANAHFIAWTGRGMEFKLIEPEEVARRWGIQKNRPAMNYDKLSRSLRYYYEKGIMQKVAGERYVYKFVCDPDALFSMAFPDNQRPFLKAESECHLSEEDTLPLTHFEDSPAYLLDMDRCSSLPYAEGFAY
ELF1, sequence (P32519 whole entry): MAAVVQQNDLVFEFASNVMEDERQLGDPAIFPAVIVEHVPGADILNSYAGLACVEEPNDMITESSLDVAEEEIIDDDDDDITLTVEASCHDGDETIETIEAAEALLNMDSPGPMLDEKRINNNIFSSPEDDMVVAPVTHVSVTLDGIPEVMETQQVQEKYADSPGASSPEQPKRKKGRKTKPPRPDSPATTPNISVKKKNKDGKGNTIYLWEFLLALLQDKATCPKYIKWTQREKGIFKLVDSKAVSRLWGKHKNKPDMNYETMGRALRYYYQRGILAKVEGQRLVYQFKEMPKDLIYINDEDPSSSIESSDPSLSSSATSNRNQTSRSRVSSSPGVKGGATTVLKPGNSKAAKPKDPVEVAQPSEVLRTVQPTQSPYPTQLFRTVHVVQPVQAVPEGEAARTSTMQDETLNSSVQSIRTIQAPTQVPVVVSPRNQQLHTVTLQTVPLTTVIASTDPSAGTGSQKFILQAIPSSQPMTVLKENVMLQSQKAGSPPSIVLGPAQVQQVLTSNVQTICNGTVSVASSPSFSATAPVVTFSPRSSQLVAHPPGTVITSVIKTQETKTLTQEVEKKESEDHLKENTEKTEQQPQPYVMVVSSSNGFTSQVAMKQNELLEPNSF
HSF1, sequence (Q00613 whole entry): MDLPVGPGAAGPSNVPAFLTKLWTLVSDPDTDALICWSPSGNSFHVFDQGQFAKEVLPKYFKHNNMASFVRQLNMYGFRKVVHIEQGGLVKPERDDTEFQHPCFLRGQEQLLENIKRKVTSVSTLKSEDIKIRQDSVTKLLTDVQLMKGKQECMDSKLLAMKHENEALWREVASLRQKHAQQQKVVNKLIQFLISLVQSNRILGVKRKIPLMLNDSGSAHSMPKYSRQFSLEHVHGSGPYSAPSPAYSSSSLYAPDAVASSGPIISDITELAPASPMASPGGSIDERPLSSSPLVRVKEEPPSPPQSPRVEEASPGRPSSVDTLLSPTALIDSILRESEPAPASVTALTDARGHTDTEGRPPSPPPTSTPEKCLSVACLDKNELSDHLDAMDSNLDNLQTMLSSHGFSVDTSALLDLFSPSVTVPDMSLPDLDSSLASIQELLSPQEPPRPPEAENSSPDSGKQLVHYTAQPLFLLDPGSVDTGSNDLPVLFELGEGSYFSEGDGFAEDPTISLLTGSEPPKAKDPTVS
ELF4, sequence (Q99607 whole entry): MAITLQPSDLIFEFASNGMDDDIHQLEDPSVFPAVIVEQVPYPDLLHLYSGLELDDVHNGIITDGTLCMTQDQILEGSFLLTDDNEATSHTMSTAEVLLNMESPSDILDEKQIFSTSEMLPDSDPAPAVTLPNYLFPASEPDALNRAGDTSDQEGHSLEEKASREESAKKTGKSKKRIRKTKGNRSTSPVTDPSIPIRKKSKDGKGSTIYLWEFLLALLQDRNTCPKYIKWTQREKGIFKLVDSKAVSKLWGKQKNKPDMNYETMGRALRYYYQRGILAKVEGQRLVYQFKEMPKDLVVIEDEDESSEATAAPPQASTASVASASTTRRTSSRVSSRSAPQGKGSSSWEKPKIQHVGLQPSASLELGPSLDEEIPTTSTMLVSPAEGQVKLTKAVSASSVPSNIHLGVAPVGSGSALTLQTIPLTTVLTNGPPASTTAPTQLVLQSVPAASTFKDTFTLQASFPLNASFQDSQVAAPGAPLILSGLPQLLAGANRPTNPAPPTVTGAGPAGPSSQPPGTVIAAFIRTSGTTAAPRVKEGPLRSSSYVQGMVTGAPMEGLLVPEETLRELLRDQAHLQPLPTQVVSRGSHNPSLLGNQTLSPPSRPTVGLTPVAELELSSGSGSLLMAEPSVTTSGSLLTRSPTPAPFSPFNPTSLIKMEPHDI
SPIB, sequence (Q01892 whole entry): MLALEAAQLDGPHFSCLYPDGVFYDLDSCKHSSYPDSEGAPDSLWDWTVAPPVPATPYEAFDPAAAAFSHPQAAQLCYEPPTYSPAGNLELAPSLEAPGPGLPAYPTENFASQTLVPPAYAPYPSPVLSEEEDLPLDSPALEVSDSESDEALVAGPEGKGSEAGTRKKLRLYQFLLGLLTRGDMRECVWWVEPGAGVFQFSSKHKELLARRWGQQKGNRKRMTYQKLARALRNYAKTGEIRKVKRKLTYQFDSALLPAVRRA
ETV1, sequence (P50549 whole entry): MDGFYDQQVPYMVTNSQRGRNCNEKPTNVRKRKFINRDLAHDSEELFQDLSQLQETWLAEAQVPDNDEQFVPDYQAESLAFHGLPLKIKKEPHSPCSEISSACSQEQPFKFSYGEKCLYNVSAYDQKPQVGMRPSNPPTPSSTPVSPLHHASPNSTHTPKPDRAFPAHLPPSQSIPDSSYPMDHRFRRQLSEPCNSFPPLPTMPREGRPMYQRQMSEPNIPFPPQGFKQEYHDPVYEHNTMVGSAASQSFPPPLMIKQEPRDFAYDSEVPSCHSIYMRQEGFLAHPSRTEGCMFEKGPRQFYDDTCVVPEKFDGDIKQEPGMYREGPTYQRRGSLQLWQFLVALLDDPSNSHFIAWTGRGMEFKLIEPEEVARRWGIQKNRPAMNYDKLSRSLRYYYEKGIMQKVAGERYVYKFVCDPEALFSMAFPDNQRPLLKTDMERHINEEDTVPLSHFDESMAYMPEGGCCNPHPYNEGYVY

As to GGAAAA, the binding signal in assay [1] was 1.16 fold enrichment (6-mer frequency, TF over GST control); in assay [2], 1.17 fold enrichment (6-mer frequency, TF over GST control); in [3], 1.2 fold enrichment (6-mer frequency, TF over GST control); in assay [4] it was 1.3 fold enrichment (6-mer frequency, TF over GST control); in [5] it was 1.14 fold enrichment (6-mer frequency, TF over GST control); in assay [6] it was 1.38 fold enrichment (6-mer frequency, TF over GST control). The binding signal in assay [7] was 1.2 fold enrichment (6-mer frequency, TF over GST control); in assay [8], 1.35 fold enrichment (6-mer frequency, TF over GST control); in assay [9], 1.22 fold enrichment (6-mer frequency, TF over GST control); in assay [10], 1.2 fold enrichment (6-mer frequency, TF over GST control); in assay [11], 1.32 fold enrichment (6-mer frequency, TF over GST control); in assay [12], 1.62 fold enrichment (6-mer frequency, TF over GST control). Further, the binding signal in assay [13] is 1.29 fold enrichment (6-mer frequency, TF over GST control); in assay [14], 1.19 fold enrichment (6-mer frequency, TF over GST control); in assay [15], 1.01 fold enrichment (6-mer frequency, TF over GST control); in [16], 1.22 fold enrichment (6-mer frequency, TF over GST control); in assay [17], 1.39 fold enrichment (6-mer frequency, TF over GST control); in assay [18], 1.27 fold enrichment (6-mer frequency, TF over GST control).
